{"source": "PubChem BioAssay", "key": {"[1]": {"assay": "stimulators of nuclear beta-catenin in C2C12, primary screen, imaging, WNT3A-conditioned medium, mouse C2C12, NPC library (AID 1117326; in the data active = nuclear beta-catenin stimulation mostly above about 4.2%, no sharp cut-off; inactive = mostly below about 10%)", "settings": "stronger effect = higher value"}, "[2]": {"assay": "stimulators of insulin release from INS-1E, primary screen, cell-based, 5 mM glucose, NPC library (AID 1117329;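 active = compound raises insulin release from rat beta cells at 5 mM glucose, no numeric limit stated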)", "settings": "rat INS-1E insulin secretion, at 10 µM, stronger effect = higher value"}, "[3]": {"assay": "growth inhibition of GSK3B-pretreated HCT116 cells – cell-based, CellTiter-Glo, 0.2 to 20 µM (AID 1117336;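 active = compounds lowering colon cancer cell viability after pretreatment blocking the GSK3B kinase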)", "settings": "HCT116 viability after GSK3B inhibitor, at 20 µM, stronger effect = higher value"}, "[4]": {"assay": "inhibition of endothelial tube formation, primary screen, imaging, VEGF stimulated, CD31 staining, tube area, NPC library (AID 1117340;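 active = compound that reduces growth-factor-driven endothelial tube area in a mixed cell culture, no cutoff stated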)", "settings": "VEGF-stimulated ADSC/ECFC co-culture, at 10 µM, stronger effect = higher value"}, "[5]": {"assay": "glucagon-like peptide 1 release enhancers, primary assay, NCI-H716 cell line, NPC library (AID 1117341;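 active = compound raises GLP1 secretion from the human gut endocrine cells, with no numeric limit stated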)", "settings": "NCI-H716 cells, at 10 µM, stronger effect = higher value"}, "[6]": {"assay": "HCT116 colon cancer cell growth inhibition, primary screen, CellTiter-Glo luminescence, NPC library (AID 1117342;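 active = compounds that lower survival of HCT116 colon cancer cells in the luminescence readout, no numeric limit stated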)", "settings": "at 20 µM (top of the series)"}, "[7]": {"assay": "CellTiter-Glo luminescent readout of SW480 viability loss, NPC library primary (AID 1117343;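 active = compounds that lower viability of the colon cancer cells in the luminescence readout, with no numeric limit stated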)", "settings": "CellTiter-Glo luminescence; at 20 µM (top of the series)"}, "[8]": {"assay": "decreased DLD-1 cellular survival, CellTiter-Glo luminescent readout, NPC compound collection, primary HTS (AID 1117346;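 active = compounds that lower survival of DLD-1 colon cancer cells in the luminescence readout, no cutoff given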)", "settings": "DLD-1 viability, CellTiter-Glo luminescence; at 20 µM (top of the series)"}, "[9]": {"target": "6-phosphogluconate dehydrogenase, decarboxylating (Homo sapiens) (UniProt P52209)", "sequence (P52209 whole entry, looked up)": "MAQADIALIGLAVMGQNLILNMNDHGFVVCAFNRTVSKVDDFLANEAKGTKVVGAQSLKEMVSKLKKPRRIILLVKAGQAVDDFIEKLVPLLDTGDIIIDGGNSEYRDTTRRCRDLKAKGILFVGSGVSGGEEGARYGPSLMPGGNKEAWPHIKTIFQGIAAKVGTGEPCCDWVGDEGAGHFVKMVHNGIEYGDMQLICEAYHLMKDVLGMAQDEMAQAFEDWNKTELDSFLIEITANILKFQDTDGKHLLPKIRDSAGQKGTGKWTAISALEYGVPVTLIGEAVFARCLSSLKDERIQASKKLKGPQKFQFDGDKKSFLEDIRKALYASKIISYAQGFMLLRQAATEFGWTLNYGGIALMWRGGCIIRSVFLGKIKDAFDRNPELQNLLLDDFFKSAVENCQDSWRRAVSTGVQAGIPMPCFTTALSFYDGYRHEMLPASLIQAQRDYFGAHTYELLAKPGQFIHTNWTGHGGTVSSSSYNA", "assay": "6PGD enzyme inhibitors, primary screen, biochemical, human, recombinant enzyme, NADPH absorbance (AID 1159550;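 active = at least 20% inhibition of 6-phosphogluconate dehydrogenase activity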)", "settings": "recombinant 6PGD, NADPH absorbance 341 nm; at 10 µM; stronger effect = higher value"}, "[10]": {"assay": "modulation of C. elegans fzo-1 (AID 1259413; call rule not given here;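 as to all read-outs here: fzo-1 mutant C. elegans worms in liquid wells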)", "settings": "C. elegans fzo-1 modulator screen, mean read-out; stronger effect = higher value"}, "[11]": {"assay": "differential killing of epithelial or mesenchymal cells, primary screen, imaging, PC-3E GFP, TEM4-18 mCherry, co-culture (AID 1345086;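 active = compounds killing one labelled cell type while sparing the other, by normalised counts and ratio limits, not self-fluorescent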;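 as to all read-outs here: cells exposed to compound for 72 h before imaging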;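 as to red/green cell ratio (normalised): normalised mesenchymal count divided by normalised epithelial count so high means epithelial killing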)", "settings": "imaging cell counts, at 1 µM; for red/green cell ratio (normalised): actives lie on both sides, counts scaled to control wells, 1 = unselective"}, "[12]": {"assay": "sensitizers of A549 cells to miR-34 induction, primary screen, imaging, A549 dox-inducible miR-34, nuclei and caspase counts (AID 1347080;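 active = compounds whose cell count with miR-34 switched on is under 0.7 times the count with it off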)", "settings": "A549 miR-34 inducible, Hoechst nuclei count, 48 h"}, "[13]": {"assay": "survival rescue of mitochondrial mutant cells in low glucose, primary screen, MELAS cybrids, Rieske KO mouse fibroblasts, CellTiter-Glo (AID 1508586;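 active = mean z-score across replicates of 1.96 or higher in either the MELAS or the Rieske mutant cell line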)"}, "[14]": {"target": "NAD(+) hydrolase SARM1 (Homo sapiens) (UniProt Q6SZW1)", "sequence (Q6SZW1 whole entry, looked up)": "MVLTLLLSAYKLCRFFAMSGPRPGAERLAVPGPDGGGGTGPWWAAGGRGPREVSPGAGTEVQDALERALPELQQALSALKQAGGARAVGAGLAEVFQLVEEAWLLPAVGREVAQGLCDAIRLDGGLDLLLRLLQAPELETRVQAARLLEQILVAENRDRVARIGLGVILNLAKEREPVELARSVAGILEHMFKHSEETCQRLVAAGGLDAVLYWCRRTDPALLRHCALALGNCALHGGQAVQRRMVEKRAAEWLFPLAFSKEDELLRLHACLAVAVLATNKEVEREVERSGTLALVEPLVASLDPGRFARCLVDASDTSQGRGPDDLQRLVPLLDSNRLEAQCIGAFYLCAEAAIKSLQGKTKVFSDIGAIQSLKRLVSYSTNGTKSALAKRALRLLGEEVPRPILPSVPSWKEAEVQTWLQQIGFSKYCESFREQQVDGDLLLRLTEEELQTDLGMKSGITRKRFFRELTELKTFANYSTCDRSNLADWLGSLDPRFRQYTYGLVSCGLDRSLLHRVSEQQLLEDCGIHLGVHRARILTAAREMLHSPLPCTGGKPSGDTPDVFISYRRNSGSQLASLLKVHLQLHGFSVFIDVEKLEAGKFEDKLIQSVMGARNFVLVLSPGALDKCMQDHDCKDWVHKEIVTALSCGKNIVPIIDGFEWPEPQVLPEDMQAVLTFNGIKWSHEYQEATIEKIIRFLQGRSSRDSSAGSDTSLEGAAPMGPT", "assay": "SARM1 TIR NADase inhibitors, cell lysate, NAD-Glo luminescence (AID 1508614;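 active = compound whose remaining NAD level is above about 45 nM, limit read from the data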)", "settings": "SAM-TIR HEK293T lysate NADase, at 1 µM, stronger effect = higher value"}, "[15]": {"target": "Mitogen-activated protein kinase 7 (Homo sapiens) (UniProt Q13164)", "sequence (Q13164 whole entry, looked up, the tested form may be a part)": "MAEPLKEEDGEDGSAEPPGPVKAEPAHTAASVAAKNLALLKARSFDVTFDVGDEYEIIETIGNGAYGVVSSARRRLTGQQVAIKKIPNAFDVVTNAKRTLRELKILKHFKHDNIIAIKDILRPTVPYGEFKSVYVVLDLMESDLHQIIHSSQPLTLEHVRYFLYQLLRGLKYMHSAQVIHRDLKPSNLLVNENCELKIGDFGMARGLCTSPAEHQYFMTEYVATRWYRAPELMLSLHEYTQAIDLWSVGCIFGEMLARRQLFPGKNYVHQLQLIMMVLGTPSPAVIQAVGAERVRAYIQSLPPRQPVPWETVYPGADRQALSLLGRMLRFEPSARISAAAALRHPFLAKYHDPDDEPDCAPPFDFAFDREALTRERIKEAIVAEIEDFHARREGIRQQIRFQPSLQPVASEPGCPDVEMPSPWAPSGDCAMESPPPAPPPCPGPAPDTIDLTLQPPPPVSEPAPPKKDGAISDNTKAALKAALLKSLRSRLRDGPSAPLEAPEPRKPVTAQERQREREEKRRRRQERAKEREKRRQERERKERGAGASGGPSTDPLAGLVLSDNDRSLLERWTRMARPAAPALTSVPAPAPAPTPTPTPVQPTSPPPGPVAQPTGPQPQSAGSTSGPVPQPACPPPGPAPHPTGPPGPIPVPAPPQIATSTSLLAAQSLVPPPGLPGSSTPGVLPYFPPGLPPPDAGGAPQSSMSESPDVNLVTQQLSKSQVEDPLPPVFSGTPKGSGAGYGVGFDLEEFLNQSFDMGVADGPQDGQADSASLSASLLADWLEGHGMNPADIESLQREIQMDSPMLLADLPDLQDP", "assay": "ERK5 transactivation activators in reporter cells, primary screen, cell-based, HTS (AID 1508626;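 active = luciferase signal above three times the same-plate solvent-only control wells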;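 also: luciferase driven by Gal4-ERK5 fusion binding five Gal4 sites before minimal TATA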)", "settings": "HeLa Gal4-ERK5 transactivation, 18 h, at 5 µM, stronger effect = higher value"}, "F380Y": {"tested_on": "F380Y", "assay": "modulators of BK channel variants, profiling panel, selectivity assay, cell-based, U2OS BacMam, thallium flux, beta subunits (AID 1259406);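 also: initial slope of Thallos dye fluorescence rise after thallium is added; log ratio against the mean of 0.3% DMSO vehicle wells on the same plate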", "settings": "at 30 µM"}, "F380Y/beta1": {"tested_on": "F380Y/beta1", "assay": "modulators of BK channel variants, profiling panel, selectivity assay, cell-based, U2OS BacMam, thallium flux, beta subunits (AID 1259406)", "settings": "at 30 µM"}, "F380Y/beta2Delta": {"tested_on": "F380Y/beta2Delta", "assay": "modulators of BK channel variants, profiling panel, selectivity assay, cell-based, U2OS BacMam, thallium flux, beta subunits (AID 1259406)", "settings": "at 30 µM"}, "[16]": {"settings": "measured here: epithelial PC-3E GFP cell survival"}, "[17]": {"settings": "measured here: mesenchymal TEM4-18 mCherry cell survival"}, "[18]": {"settings": "stronger effect = lower value, cell number ratio, induced over uninduced"}, "[19]": {"settings": "measured here: relative caspase fold change +Dox/-Dox"}, "[20]": {"settings": "measured here: total cells with miR-34 induction, stronger effect = lower value"}, "[21]": {"settings": "measured here: total cells without miR-34 induction"}, "[22]": {"settings": "MELAS cybrid survival, CellTiter-Glo 48 h, stronger effect = higher value"}, "[23]": {"settings": "Rieske KO mouse fibroblast survival, CellTiter-Glo 72 h"}}, "note": "Several values for one entry are separate records, joined by “and”; a condition that tells them apart may be missing. Identical values can stand only once. Activity calls are given as the source filed them.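 The calls were made as follows, unless noted: active = thallium flux through the channel raised or lowered by more than 3 SD from vehicle-only wells, actives on both sides; inactive = the rest.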", "data": [{"compound": "CN(C)CCOC(c1ccc(Cl)cc1)c1ccccn1", "note": "(stereo not given)", "values": [{"measurement": "nuclear beta-catenin stimulation", "setting": "[1]; at 10 µM", "value": "0.9% (inactive)"}, {"measurement": "nuclear beta-catenin stimulation", "setting": "[1]; stimulation, at 2 µM", "value": 0.3, "unit": "%"}, {"measurement": "insulin secretion stimulation", "setting": "[2]", "value": "46.5% (active)"}, {"measurement": "viability decrease", "setting": "[3]", "value": "8.6% (inactive)"}, {"measurement": "tube area decrease", "setting": "[4]", "value": "1.1% (inactive)"}, {"measurement": "GLP1 secretion stimulation", "setting": "[5]", "value": "6.8% (inactive)"}, {"measurement": "inhibition of viability", "setting": "[6]", "value": "2.7% (inactive)"}, {"measurement": "viability decrease (inhibition)", "setting": "[7]", "value": "6% (inactive)"}, {"measurement": "viability decrease (inhibition)", "setting": "[8]", "value": "-7% (inactive)"}, {"measurement": "inhibition", "setting": "[9]", "value": "8.32% (inactive)"}, {"measurement": "mean signal", "setting": "[10]", "value": "244 (inactive)"}, {"measurement": "red/green cell ratio (normalised)", "setting": "[11]", "value": "1.11 (inactive)"}, {"measurement": "normalised cell number", "setting": "[11]; [16]", "value": 1.14}, {"measurement": "normalised cell number", "setting": "[11]; [17]", "value": 1.26}, {"measurement": "fold change", "setting": "[12]; [18]", "value": "0.98 (inactive) and 0.859 (inactive) and 0.928 (inactive)"}, {"measurement": "fold change", "setting": "[12]; [19]", "value": "1.31 and 1.4 and 2.86"}, {"measurement": "cell count", "setting": "[12]; [20]", "value": "9280 and 8230 and 11400"}, {"measurement": "cell count", "setting": "[12]; [21]", "value": "9460 and 9580 and 12300"}, {"measurement": "z-score", "setting": "[13]; [22]", "value": "0.0234 (inactive)"}, {"measurement": "z-score", "setting": "[13]; [23]", "value": -1.05}, {"measurement": "remaining NAD", "setting": "[14]", "value": "10 nM (inactive)"}, {"measurement": "luciferase signal", "setting": "[15]", "value": "88 AU (inactive)"}, {"measurement": "log fold change Tl+ flux", "setting": "F380Y", "value": "0.0898 (inactive)"}, {"measurement": "log fold change Tl+ flux", "setting": "F380Y/beta1", "value": "0.0451 (inactive)"}, {"measurement": "log fold change Tl+ flux", "setting": "F380Y/beta2Delta", "value": "0.0734 (inactive)"}]}, {"compound": "CN(C)CCc1c[nH]c2ccc(C[C@H]3COC(=O)N3)cc12", "values": [{"measurement": "nuclear beta-catenin stimulation", "setting": "[1]; at 10 µM", "value": "0.3% (inactive)"}, {"measurement": "nuclear beta-catenin stimulation", "setting": "[1]; stimulation, at 2 µM", "value": 1.8, "unit": "%"}, {"measurement": "insulin secretion stimulation", "setting": "[2]", "value": "1.2% (inactive)"}, {"measurement": "viability decrease", "setting": "[3]", "value": "14.8% (inactive)"}, {"measurement": "tube area decrease", "setting": "[4]", "value": "-1.1% (inactive)"}, {"measurement": "GLP1 secretion stimulation", "setting": "[5]", "value": "-0.5% (inactive)"}, {"measurement": "inhibition of viability", "setting": "[6]", "value": "13.1% (inactive)"}, {"measurement": "viability decrease (inhibition)", "setting": "[7]", "value": "26.5% (inactive)"}, {"measurement": "viability decrease (inhibition)", "setting": "[8]", "value": "24.6% (inactive)"}, {"measurement": "inhibition", "setting": "[9]", "value": "8.76% (inactive)"}, {"measurement": "mean signal", "setting": "[10]", "value": "245 (inactive)"}, {"measurement": "red/green cell ratio (normalised)", "setting": "[11]", "value": "0.98 (inactive)"}, {"measurement": "normalised cell number", "setting": "[11]; [16]", "value": 1.02}, {"measurement": "normalised cell number", "setting": "[11]; [17]", "value": 1}, {"measurement": "fold change", "setting": "[12]; [18]", "value": "0.877 (inactive)"}, {"measurement": "fold change", "setting": "[12]; [19]", "value": 1.39}, {"measurement": "cell count", "setting": "[12]; [20]", "value": 11600}, {"measurement": "cell count", "setting": "[12]; [21]", "value": 13300}, {"measurement": "z-score", "setting": "[13]; [22]", "value": "0.816 (inactive)"}, {"measurement": "z-score", "setting": "[13]; [23]", "value": -0.25}, {"measurement": "remaining NAD", "setting": "[14]", "value": "10 nM (inactive)"}, {"measurement": "luciferase signal", "setting": "[15]", "value": "32 AU (inactive)"}, {"measurement": "log fold change Tl+ flux", "setting": "F380Y", "value": "0.0506 (inactive)"}, {"measurement": "log fold change Tl+ flux", "setting": "F380Y/beta1", "value": "0.00826 (inactive)"}, {"measurement": "log fold change Tl+ flux", "setting": "F380Y/beta2Delta", "value": "-0.0158 (inactive)"}]}]}
